# In PubChem BioAssay (NCATS):
# Results filed as inconclusive are left out. Values without a mark were called inactive. Active and inactive are the calls of the source. Calls follow the shape of the dose curve; as a rule, active = well fitted curve in the direction sought with a large enough effect; inconclusive = small, poorly fitted or top-dose-only effect, or another doubt; inactive = no such curve, though single readings can be large; an effect the other way counts as inactive or inconclusive. Non-standard residues stand in square brackets, D forms with d. Residues, ends and D or L forms follow the SMILES beside them. *: point of attachment. Benzoyl(4-tBu) = CC(C)(C)c1ccc(C(=O)*)cc1; Lys(Et2) = CCN(CC)CCCC[C@H](N)C(=O)O
# Legend:
# [1] = BET inhibitor-based combinations targeting novel dependencies in MECOM-rearranged (r) AML: SET-2 cell line (AID 2202231); conditions: SET-2 AML cells viability, CellTiter-Glo luminescence, 48 h; viability: stronger effect = lower value, concentration not given here; also: nearly all actives have a fitted effect of over 35% in size;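 as to viability: plate controls were DMSO treated cells for no effect and wells without cells for full effect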
# In short: (§1)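 Luminescent ATP readout (CellTiter-Glo) after 48 hr drug exposure gives viability. Curves span 11 concentrations and are normalized to DMSO and empty wells. Activity is reported as area under the curve and its Z-transform within each cell line.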
# [2] = BET inhibitor-based combinations targeting novel dependencies in MECOM-rearranged (r) AML: MV-4-11 cell line (AID 2202233); also: nearly all actives have a fitted effect of over 45% in size;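 as to viability, % of control: plate controls were DMSO for no effect and blank wells for full effect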
# In short: (§2)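 Luminescent ATP readout (CellTiter-Glo, 15 min at room temperature) after 48 hr drug exposure gave viability. Dose-response curves, normalized to DMSO and empty-well controls, were summarized as area under the curve and its mean-centred Z-score.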
# [3] = BET inhibitor-based combinations targeting novel dependencies in MECOM-rearranged (r) AML: HNT-34 cell line (AID 2202234); also: nearly all actives have a fitted effect of over 35% in size;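 as to viability (% of control): plate controls were vehicle wells for no effect and cell-free wells for full effect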
# In short: as §2
# [4] = BET inhibitor-based combinations targeting novel dependencies in MECOM-rearranged (r) AML: AML-194 cell line (AID 2202237; also: nearly all actives have a fitted effect of over 40% in size;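 as to viability (% of control): plate controls were vehicle wells for no effect and wells without cells for full effect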)
# In short: as §1
# [5] = BET inhibitor-based combinations targeting novel dependencies in MECOM-rearranged (r) AML: UCSD-AML1 cell line (AID 2202235); also: nearly all actives have a fitted effect of over 40% in size;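 as to viability (% of control): series mostly up to about 46 µM; plate controls were DMSO vehicle wells for no effect and blank wells for full effect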
# In short: as §2
# [6] = BET inhibitor-based combinations targeting novel dependencies in MECOM-rearranged (r) AML: AML-191 cell line (AID 2202236; also: nearly all actives have a fitted effect of over 35% in size;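 as to viability (% of control): plate controls were vehicle wells for no effect and wells without cells for full effect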)
# In short: as §1
# Potency is read from the fitted curve at half-maximal effect.
smiles,measurement,setting,value
CC#Cc1cncc(-c2ccc3c(c2)[C@@]2(N=C(C)C(N)=N2)C2(CCC(OC)CC2)C3)c1 (stereo partly specified),viability,[1],107%
same,Potency,[2],18.6 µM (active)
same,Potency,[3],inactive
same,Potency,[4],inactive
CN[C@@H](C)C(=O)N[C@H](C(=O)N1CCC[C@H]1c1nc(C(=O)c2ccc(F)cc2)cs1)C1CCCCC1,Potency,[1],16.6 µM (active)
same,Potency,[2],16.6 µM (active)
same,Potency,[5],20.9 µM (active)
O=C(Nc1ccccc1)Nc1ccc(-c2ccc(C(=O)[C@@H]3CCC[C@H]3C(=O)O)cc2)cc1,viability,[1],105%
same,Potency,[2],inactive
same,Potency,[3],inactive
same,Potency,[4],inactive
CN(C)Cc1cccc(N=C(c2ccccc2)c2c(O)[nH]c3cc(C(N)=O)ccc23)c1,viability,[1],78%
same,Potency,[2],0.662 µM (active)
same,Potency,[5],inactive
Cc1ccc(NS(=O)(=O)c2cccc(C#N)c2)c2[nH]cc(C#N)c12,Potency,[1],14.8 µM (active)
same,Potency,[2],0.296 µM (active)
same,Potency,[5],0.833 µM (active)
CC(C)(C)c1nc2c3cc[nH]c(=O)c3c3cc(F)ccc3c2[nH]1,Potency,[1],1.18 µM (active)
same,Potency,[2],1.18 µM (active)
same,Potency,[5],0.235 µM (active)
Nc1nc2cc(-c3ccc4ncc(C(=O)N5CCOCC5)n4c3)ccc2o1,viability,[1],99.4%
same,Potency,[2],16.6 µM (active)
same,Potency,[5],8.33 µM (active)
Cc1cc(O)cc2c1[C@]1(C)CC[C@H]3C(C)(C)CCC[C@]3(C)[C@H]1C2,viability,[1],50.3%
same,"viability, % of control",[2],0.199% [at 5.12 µM]
same,viability (% of control),[5],14.8% [at 5.12 µM]
CN1CCN(c2ccc3nc(-c4c(N)c5c(F)cccc5[nH]c4=O)[nH]c3c2)CC1,Potency,[1],4.17 µM (active)
same,Potency,[2],0.059 µM (active)
same,Potency,[3],0.833 µM (active)
same,Potency,[5],3.32 µM (active)
same,Potency,[6],1.86 µM (active)
same,Potency,[4],1.86 µM (active)
CCN[C@H]1C[C@H](C)S(=O)(=O)c2sc(S(N)(=O)=O)cc21,viability,[1],114%
same,Potency,[2],inactive
same,Potency,[3],inactive
same,Potency,[5],inactive
same,Potency,[6],inactive
same,Potency,[4],inactive
CC(C)=CCC/C(C)=C/CC/C(C)=C/CSc1ccccc1C(=O)O,viability,[1],106%
same,Potency,[2],11.8 µM (active)
same,Potency,[5],inactive
same,Potency,[6],inactive
same,Potency,[4],inactive
CC(C)(C(=O)NCC(F)(F)C(F)(F)F)C(=O)N[C@@H]1C(=O)Nc2ccccc2-c2ccccc21,viability,[1],105%
same,Potency,[2],inactive
same,Potency,[3],inactive
same,Potency,[6],inactive
same,Potency,[4],inactive
O=c1sn(-c2cccc3ccccc23)c(=O)n1Cc1ccccc1,viability,[1],92.2%
same,Potency,[2],11.8 µM (active)
same,Potency,[3],inactive
same,Potency,[4],14.8 µM (active)
Cc1noc(C)c1-c1ccc(-c2cc(C(N)=O)c(NC(N)=O)s2)c(O[C@H]2CCNC2)c1,viability,[1],123%
same,Potency,[2],inactive
same,Potency,[3],inactive
same,Potency,[5],inactive
same,Potency,[6],inactive
same,Potency,[4],inactive
O=C(O)/C(S)=C/c1ccc(I)cc1,viability,[1],112%
same,Potency,[2],inactive
same,Potency,[3],inactive
same,Potency,[5],inactive
same,Potency,[4],inactive
Cc1ccc(NC(=O)[C@H]2CCCN(C(=O)c3c(C)cccc3F)[C@H]2c2ccc(NC3CCCC3)cc2)cc1C(F)(F)F,viability,[1],94.7%
same,Potency,[2],inactive
same,Potency,[3],9.34 µM (active)
same,Potency,[6],inactive
CCOC(=O)[C@H](CCc1ccccc1)N[C@H]1CCc2ccccc2N(CC(=O)O)C1=O,viability,[1],115%
same,Potency,[2],7.42 µM (active)
same,Potency,[3],inactive
same,Potency,[5],inactive
same,Potency,[6],inactive
same,Potency,[4],inactive
C[C@@H]1N=C(N)NC(N(C)C)=N1,viability,[1],102%
same,Potency,[2],inactive
same,Potency,[3],inactive
same,Potency,[6],inactive
same,Potency,[4],inactive
COc1ccc(S(=O)(=O)N[C@@H](CNc2nc(C)nc(N3CCC(c4ccc5c(n4)NCCC5)CC3)c2C)C(=O)O)cc1,viability,[1],111%
same,Potency,[2],inactive
same,Potency,[3],inactive
same,Potency,[6],inactive
same,Potency,[4],inactive
COc1ccccc1C(=O)Nc1cc2c(cc1N1CCNC[C@H]1C)n(C)c(=O)n2C,viability,[1],103%
same,Potency,[2],5.9 µM (active)
same,Potency,[5],inactive
Cc1ccc(-c2ncn(-c3ccc(Nc4nccc(-c5cccc(N6CCOCC6)c5)n4)cc3)n2)cn1,Potency,[1],3.72 µM (active)
same,Potency,[2],2.35 µM (active)
same,Potency,[3],2.95 µM (active)
same,Potency,[5],2.35 µM (active)
same,Potency,[6],2.35 µM (active)
same,Potency,[4],2.95 µM (active)
COc1cc2c3c(n(CCCN4CCOCC4)c(=O)c2cc1OC)-c1cc2c(cc1C3=O)OCO2,Potency,[1],0.105 µM (active)
same,Potency,[2],0.0833 µM (active)
same,Potency,[3],0.0934 µM (active)
same,Potency,[5],0.0934 µM (active)
same,Potency,[6],0.105 µM (active)
same,Potency,[4],0.417 µM (active)
CCN(CC)CCCC[C@H](NC(=O)[C@H](CC(C)C)NC(=O)[C@H](C)NC(=O)[C@H](Cc1ccccc1)NC(=O)c1ccc(C(C)(C)C)cc1)C(=O)N[C@@H](CO)C(=O)OC ({Benzoyl(4-tBu)}-FAL[Lys(Et2)]S-OMe),viability,[1],71.5%
same,Potency,[2],inactive
same,Potency,[3],inactive
same,Potency,[5],inactive
same,Potency,[6],inactive
same,Potency,[4],inactive
CC[C@H](CO)Nc1nc(NCc2ccccc2)c2ncn(C(C)C)c2n1,Potency,[1],26.3 µM (active)
same,Potency,[2],20.9 µM (active)
same,Potency,[5],26.3 µM (active)
same,Potency,[6],23.5 µM (active)
Nc1nc(OC(c2ccc(-c3cccc(F)c3)cc2)C(F)(F)F)cc(-c2ccc(C[C@@H](N)C(=O)O)cc2)n1 (stereo partly specified),viability,[1],100%
same,Potency,[2],inactive
same,Potency,[5],inactive
same,Potency,[6],inactive
same,Potency,[4],inactive
CO[C@H]1O[C@@H]2O[C@@]3(C)CC[C@H]4[C@H](C)CC[C@@H]([C@H]1C)[C@@]24OO3,Potency,[1],20.9 µM (active)
same,Potency,[2],4.17 µM (active)
same,Potency,[5],inactive
same,Potency,[6],16.6 µM (active)
COCCNc1cc(NC(=O)N2CCCc3cc(CN4CCN(C)CC4=O)c(C=O)nc32)ncc1C#N,viability,[1],114%
same,"viability, % of control",[2],97.1% [at 8.46 µM]
same,viability (% of control),[3],102% [at 8.46 µM]
same,viability (% of control),[6],96.5% [at 8.46 µM]
same,viability (% of control),[4],95.1% [at 8.46 µM]
Cn1cc(C[C@@H](N)C(=O)O)c2ccccc21,viability,[1],113%
same,"viability, % of control",[2],103% [at 8.46 µM]
same,viability (% of control),[3],100% [at 8.46 µM]
same,viability (% of control),[5],112% [at 8.46 µM]
same,viability (% of control),[6],110% [at 8.46 µM]
same,viability (% of control),[4],109% [at 8.46 µM]
CN(C)C/C=C/C(=O)Nc1cc2c(Nc3ccc(F)c(Cl)c3)ncnc2cc1O[C@H]1CCOC1,Potency,[1],4.68 µM (active)
same,Potency,[2],1.18 µM (active)
same,Potency,[3],2.95 µM (active)
same,Potency,[6],7.42 µM (active)
same,Potency,[4],7.42 µM (active)
COc1ccc(/C=C\c2cc(OC)c(OC)c(OC)c2)cc1O,Potency,[1],0.0148 µM (active)
same,Potency,[2],0.0132 µM (active)
same,Potency,[6],0.0132 µM (active)
CS(=O)(=O)c1ccc(-c2cnc(NCc3ccco3)n3cnnc23)cc1,viability,[1],108%
same,Potency,[3],inactive
same,Potency,[5],inactive
same,Potency,[6],inactive
CC1=C(/C=C/C(C)=C/C=C/C(C)=C/C=C/C=C(C)/C=C/C=C(C)/C=C/C2=C(C)CCCC2(C)C)C(C)(C)CCC1,viability,[1],103%
same,Potency,[2],23.5 µM (active)
same,Potency,[5],inactive
same,Potency,[6],inactive
same,Potency,[4],inactive
COc1ccc(S(=O)(=O)NCc2ccc(C(=O)NCCc3ccc(Cl)cn3)cc2)cc1,viability,[1],98%
same,Potency,[3],inactive
same,Potency,[5],inactive
same,Potency,[6],inactive
same,Potency,[4],inactive
Cc1c(CN2CCC(Nc3ncnc4sc(CC(F)(F)F)cc34)CC2)ccc2c1cc(C#N)n2Cc1cn[nH]c1,Potency,[1],3.32 µM (active)
same,Potency,[2],3.32 µM (active)
same,Potency,[5],16.6 µM (active)
same,Potency,[6],18.6 µM (active)
same,Potency,[4],20.9 µM (active)
CCn1c(=O)c(-c2ccc(-c3cncc(C)n3)cc2Cl)cc2cnc(NCCC3CCN(C)CC3)nc21,viability,[1],93.7%
same,Potency,[2],1.18 µM (active)
same,viability (% of control),[5],99.8% [at 5.12 µM]
same,viability (% of control),[4],89.1% [at 5.12 µM]
O=C(Nc1nccs1)C(c1cc(F)ccc1O)N1Cc2ccccc2C1=O (stereo unspecified),Potency,[1],18.6 µM (active)
same,Potency,[3],16.6 µM (active)
same,Potency,[5],inactive
same,Potency,[6],inactive
same,Potency,[4],inactive
CNC(=O)Cn1cc(-c2ccc3c(c2)C(F)CC32NC(=O)N(CC(=O)N(Cc3ccc(F)cc3)C(C)C(F)(F)F)C2=O)cn1 (stereo unspecified),Potency,[1],3.72 µM (active)
same,Potency,[3],0.0833 µM (active)
CC(C)(C)S(=O)(=O)c1ccc2nccc(Nc3n[nH]c4ccc(F)cc34)c2c1,viability,[1],104%
same,Potency,[3],inactive
same,Potency,[5],0.0012 µM (active)
same,Potency,[6],10.5 µM (active)
same,Potency,[4],inactive
C[C@]12CC[C@@H]3c4ccc(O)cc4CC[C@H]3[C@@H]1C[C@@H](O)[C@@H]2O,viability,[1],109%
same,Potency,[3],inactive
same,Potency,[5],inactive
same,Potency,[6],inactive
same,Potency,[4],inactive
COc1cc(OC)c(NC(=O)Nc2cc(C)on2)cc1Cl,viability,[1],115%
same,Potency,[3],inactive
same,Potency,[5],inactive
same,Potency,[6],inactive
same,Potency,[4],inactive
FC(F)(F)c1ccc(CNc2ccc(Cc3c[nH]c4ncc(Cl)cc34)cn2)cn1,viability,[1],110%
same,Potency,[2],0.934 µM (active)
same,Potency,[5],inactive
same,Potency,[4],inactive
CC(/C=C/[C@@H]1C[C@]1(C)c1ccc2c(c1)C(C)(C)CCC2(C)C)=C\C(=O)O,viability,[1],110%
same,Potency,[3],18.6 µM (active)
Clc1cccc(C(c2ccc3nc[nH]c3c2)n2ccnc2)c1 (stereo unspecified),viability,[1],113%
same,Potency,[3],inactive
same,Potency,[5],inactive
same,Potency,[6],inactive
same,Potency,[4],inactive
Cc1ccc2cc(-c3c(C)ccc(C(=O)c4c(-c5ccccc5)n(C)n(-c5ccccc5)c4=O)c3N)ccc2n1,viability,[1],92.3%
same,Potency,[2],inactive
same,Potency,[6],inactive
same,Potency,[4],inactive
c1ccc(CNCc2ccc(CN3CCCNCCNCCCNCC3)cc2)nc1,viability,[1],110%
same,Potency,[3],inactive
same,Potency,[5],inactive
same,Potency,[6],inactive
same,Potency,[4],inactive
C=CC(=O)Nc1cc(N2CCN(CC)CC2)ccc1Nc1cc(N(C)C(=O)Nc2c(Cl)c(OC)cc(OC)c2Cl)ncn1,viability,[1],112%
same,Potency,[2],20.9 µM (active)
same,Potency,[4],inactive
CN(C)CC[C@H](CSc1ccccc1)Nc1ccc(S(=O)(=O)NC(=O)c2ccc(N3CCN(Cc4ccccc4-c4ccc(Cl)cc4)CC3)cc2)cc1[N+](=O)[O-],Potency,[1],10.5 µM (active)
same,Potency,[2],0.263 µM (active)
same,Potency,[6],2.35 µM (active)
same,Potency,[4],1.86 µM (active)
Cc1cc(-c2ccc(CC(=O)Nc3ccc(-c4cccnc4)cc3)cc2)ccn1,Potency,[1],16.6 µM (active)
same,Potency,[2],13.2 µM (active)
same,Potency,[6],9.34 µM (active)
